From the supplement of paper PMC6555819

How the values were obtained:
Assay in all cases: PBM binding z-score (relative to random genomic background probes); higher = stronger binding; sequences stand for … in GC…GCGATTGACAGCGTAGAATGAAGG
[1] = system: FXR:RXRa (NR concentration 270 nM, RXRa partner concentration 90 nM)
In short: (§1)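 Binding z-scores take random background probes as their reference. They come from custom Agilent 4×180K protein-binding microarrays incubated 1 h with ligand-free nuclear receptor dimers, with antibodies against each partner (one per run) detecting binding. Scanned fluorescence was regression-normalized.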

[2] = system: LXRa:RXRa (NR concentration 270 nM, RXRa partner concentration 90 nM)
In short: as §1

[3] = system: LXRa homodimer (NR concentration 270 nM)
In short: as §1

[4] = system: LXRb:RXRa (NR concentration 270 nM, RXRa partner concentration 90 nM)
In short: as §1

[5] = system: LXRb homodimer (NR concentration 270 nM)
In short: as §1

[6] = system: PPARa:RXRa (NR concentration 270 nM, RXRa partner concentration 90 nM)
In short: as §1

[7] = system: PPARg:RXRa (NR concentration 180 nM, RXRa partner concentration 90 nM)
In short: as §1

[8] = system: PPARg:RXRa 270nM:90nM, anti-RXR (NR concentration 270 nM, RXRa partner concentration 90 nM)
In short: as §1

[9] = system: PPARg:RXRa 30nM:10nM, anti-RXR (NR concentration 30 nM, RXRa partner concentration 10 nM)
In short: as §1

[10] = system: PPARg:RXRa 90nM:30nM, anti-RXR (NR concentration 90 nM, RXRa partner concentration 30 nM)
In short: as §1

[11] = system: PPARg:RXRa DBDmut IVT, anti-RXR (DBD mutation: RXRa K156A/R161A, NR concentration 270 nM, RXRa partner concentration 90 nM)
In short: as §1

[12] = system: PPARg:RXRa IVT, anti-PPARg (NR concentration 270 nM, RXRa partner concentration 90 nM)
In short: as §1

[13] = system: PPARg DBDmut:RXRa IVT, anti-PPARg (DBD mutation: PPARg1 K132A/R137A, NR concentration 270 nM, RXRa partner concentration 90 nM)
In short: as §1

[14] = system: PPARg DBDmut IVT, anti-PPARg (DBD mutation: PPARg1 K132A/R137A, NR concentration 270 nM)
In short: as §1

[15] = system: PPARg homodimer (NR concentration 180 nM)
In short: as §1

[16] = system: PXR:RXRa (NR concentration 270 nM, RXRa partner concentration 90 nM)
In short: as §1

[17] = system: PXR homodimer (NR concentration 270 nM)
In short: as §1

[18] = system: RARa:RXR (NR concentration 270 nM, RXRa partner concentration 90 nM)
In short: as §1

[19] = system: RARa homodimer (NR concentration 270 nM)
In short: as §1

[20] = system: RARb:RXRa (NR concentration 270 nM, RXRa partner concentration 90 nM)
In short: as §1

Sequence	PBM binding z-score [1]	PBM binding z-score [2]	PBM binding z-score [3]	PBM binding z-score [4]	PBM binding z-score [5]	PBM binding z-score [6]	PBM binding z-score [7]	PBM binding z-score [8]	PBM binding z-score [9]	PBM binding z-score [10]	PBM binding z-score [11]	PBM binding z-score [12]	PBM binding z-score [13]	PBM binding z-score [14]	PBM binding z-score [15]	PBM binding z-score [16]	PBM binding z-score [17]	PBM binding z-score [18]	PBM binding z-score [19]	PBM binding z-score [20]
CGTCCAAGGTCATAGGCGGTCAGTGAAGACAGAT	7.45	6.83	2.89	4.79	0.324	5.55	4.7	5.18	1.82	3.6	2.93	3.58	-0.0996	0.332	2.85	5.12	1.57	4.75	1.15	4.94
CGAACTAGGTCATCCAGGACAGTGAGTACATTGA	4.32	2.81	0.741	1.9	0.24	4.49	7.45	6.5	3.99	5.85	8.47	8.31	2.59	1.36	2.5	2.8	8.11	2.46	0.186	3.92
CCTAGCAGGCCAGGGTCGCTCAAGCATTTCGCTT	1.21	1.49	-0.612	1.26	-1.47	2.58	-0.528	0.271	-1.11	-0.71	-0.39	-0.535	-1.87	-2.27	-0.112	1.78	-0.439	1.84	-0.399	0.562
CCTACTGGGCCAAGGTAATTGATCAGTCAAAGCA	-0.458	-0.478	-0.526	-0.461	-0.835	0.508	0.767	1.22	0.0282	0.531	4.09	3.56	-0.62	-0.619	-0.616	-0.363	-0.674	0.0953	-0.936	0.0612
TCTCGGAGGACGCGAAGGTCAGAGCTTTCCAGAG	0.524	0.815	-0.319	0.715	-1.33	1.69	-0.182	1.06	1.62	1.21	0.846	-0.0947	-1.23	-1.47	0.0628	1.33	-0.286	1.61	-0.357	2.7
ATCGAAAGGTCGTGAGATGAGTATACAGAAAGGC	4.78	3.98	0.0145	3	0.525	5.17	3.63	3.8	1.53	2.49	-0.3	1.61	1.59	1.02	1.18	3	0.0556	3.62	0.436	3.91
TCGAGTTGGTTAGGGGCATTCAGAATGGCGTCGA	0.222	0.121	-0.233	0.793	-0.112	0.575	-0.307	0.595	0.687	0.343	0.816	-0.123	-0.765	-0.477	0.182	1.14	2.82	0.232	0.104	0.514
CCTTACGGGTCACGAGGTAATAGCACGACGAGCG	6.82	4.16	-0.00739	3.79	0.00142	5.93	7.12	6.63	3.83	5.54	4.44	5.5	3.05	1.21	4.14	4.07	0.0228	5.59	1.16	4.46
ACAGACAGGTGGGTGAAGGTAACTCAGCTGGACG	0.0751	-0.222	-0.335	-0.235	-0.295	0.238	0.861	0.585	-0.13	0.177	0.962	1.16	0.32	-0.724	0.276	-0.217	0.171	0.0103	-0.0597	0.155
ATATGTAGGTTATCGGGTCAGTCAGTTTGCGCAT	2.15	2.12	0.91	1.91	1.49	4.28	6.83	5.81	3.11	5	7.7	7.77	4.15	2.31	2.57	2.53	2.52	2.6	1.19	2.55
CCTATTTGGTCAGGAGGTCACACACCGGATATGA	3.94	3.62	2.35	3.64	1.25	4.34	3.42	4.03	1.66	3.23	1.91	3.3	1.63	0.887	3.54	4.35	1.72	4.86	2.56	3.94
CTCGAAAGGTCGCTTGAGGTGAGTATACGGATAA	4.18	3.88	-0.291	2.68	-0.203	4.15	2.15	2.92	0.841	1.64	0.887	1.84	-0.0758	0.0176	1.47	4.26	0.207	3.93	0.149	3.61
TCTCGGAGGACACGAAGGTGAGAGCTTTCCAGAG	-0.0901	-0.338	-0.832	-0.756	-1.18	-0.0332	0.00837	0.718	1.9	0.958	1.32	0.688	-0.824	-1.52	-0.651	-0.315	-0.615	-0.0834	-0.906	1.69
CATACAGGGTCAGCTAGGTCAGAGTAGGGACGGC	5.34	3.88	0.985	3.24	0.645	4.72	4.42	3.93	0.846	2.42	1.85	3.37	1.35	1.12	3.26	3.65	1.7	4.31	1.02	4.44
